Assay [1] has as its target 6-phosphogluconate dehydrogenase, decarboxylating (Homo sapiens) (UniProt P52209). Put plainly: 6PGD enzyme inhibitors, primary screen, biochemical, human, recombinant enzyme, NADPH absorbance (AID 1159550;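 active = at least 20% inhibition of 6-phosphogluconate dehydrogenase activity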). Conditions: recombinant 6PGD, NADPH absorbance 341 nm; at 10 µM; stronger effect = higher value.
Assay [2] can be described thus: differential killing of epithelial or mesenchymal cells, primary screen, imaging, PC-3E GFP, TEM4-18 mCherry, co-culture (AID 1345086;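 active = compounds killing one labelled cell type while sparing the other, by normalised counts and ratio limits, not self-fluorescent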;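 for all read-outs here: cells exposed to compound for 72 h before imaging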;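 for red/green cell ratio (normalised): normalised mesenchymal count divided by normalised epithelial count so high means epithelial killing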). Conditions: imaging cell counts, at 1 µM; for red/green cell ratio (normalised): actives lie on both sides, counts scaled to control wells, 1 = unselective.
In assay [3] the target is Mitogen-activated protein kinase 7 (Homo sapiens) (UniProt Q13164). In words: ERK5 transactivation activators in reporter cells, primary screen, cell-based, HTS (AID 1508626;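 active = luciferase signal above three times the same-plate solvent-only control wells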;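 note: luciferase driven by Gal4-ERK5 fusion binding five Gal4 sites before minimal TATA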). Conditions: HeLa Gal4-ERK5 transactivation, 18 h, at 5 µM, stronger effect = higher value.
Chain of Mitogen-activated protein kinase 7 (Homo sapiens) (Q13164 whole entry, looked up, the tested form may be a part): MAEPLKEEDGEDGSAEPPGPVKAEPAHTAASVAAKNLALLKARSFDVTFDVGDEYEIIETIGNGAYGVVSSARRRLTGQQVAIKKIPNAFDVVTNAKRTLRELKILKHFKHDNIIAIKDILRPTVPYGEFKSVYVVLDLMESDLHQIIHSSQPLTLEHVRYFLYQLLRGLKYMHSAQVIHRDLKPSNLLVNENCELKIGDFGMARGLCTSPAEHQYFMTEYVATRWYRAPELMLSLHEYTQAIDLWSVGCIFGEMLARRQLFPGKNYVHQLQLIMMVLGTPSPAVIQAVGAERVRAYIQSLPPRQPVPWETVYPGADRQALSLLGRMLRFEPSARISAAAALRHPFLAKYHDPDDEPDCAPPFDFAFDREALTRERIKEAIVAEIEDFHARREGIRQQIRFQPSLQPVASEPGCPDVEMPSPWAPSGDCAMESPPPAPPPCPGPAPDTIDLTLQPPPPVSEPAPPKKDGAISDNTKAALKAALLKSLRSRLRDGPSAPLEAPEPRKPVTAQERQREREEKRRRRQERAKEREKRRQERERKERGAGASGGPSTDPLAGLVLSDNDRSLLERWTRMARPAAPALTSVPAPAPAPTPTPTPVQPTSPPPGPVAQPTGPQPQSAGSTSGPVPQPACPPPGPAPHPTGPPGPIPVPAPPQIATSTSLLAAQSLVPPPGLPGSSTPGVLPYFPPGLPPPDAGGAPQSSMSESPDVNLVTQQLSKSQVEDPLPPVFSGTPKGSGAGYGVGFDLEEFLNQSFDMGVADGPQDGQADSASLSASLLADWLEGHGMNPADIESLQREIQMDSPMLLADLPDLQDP
A short description of assay [4]: polyglutamine-triggered caspase-3 activation inhibitors, cell-based (AID 1583). Conditions: polyglutamine-induced caspase-3 activation, cell assay; stronger effect = higher value;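 tested at 10 µM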.
The nature of assay [5]: suppressors of polyQ aggregation in yeast, 75Q-TubU reporter (AID 1593). Conditions: Yeast 75Q polyglutamine aggregation reporter.
A short description of assay [6]: rescue of polyQ-huntingtin neuronal dysfunction in worms, whole organism, C. elegans mechanosensory neurons, N-terminal huntingtin (AID 1599). To be noted: touch response, stronger effect = higher value.
Assay [7] can be described thus: inhibitors of mitochondrial cytochrome c release, biochemical, purified mitochondria (AID 1603).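 Note: mouse liver mitochondria challenged with calcium chloride; signal normalized to the plate average as 100%.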 To be noted: stronger effect = lower value.
Assay [8] can be described thus: inhibitors of polyQ protein aggregation (AID 1604). Conditions: polyglutamine-induced protein aggregation inhibition assay; stronger effect = higher value; tested at 2.5 µM.
A short description of assay [9]: enhancers of glutamate uptake in motor neurons, MN-1 cell line (AID 1612).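 Note: tested at 1 µM final; 0% = mean of DMSO vehicle wells on each plate; positive means more glutamate uptake than control and negative means less.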 To be noted: MN-1 motor neuron cells, stronger effect = higher value.
The nature of assay [10]: suppressors of polyglutamine aggregation in yeast, 75Q-TubH (AID 1616). To be noted: S. cerevisiae 75Q-TubH polyglutamine aggregation suppression; stronger effect = higher value.
The nature of assay [11]: liver-stage malaria parasite growth inhibition, primary screen, cell-based, HepG2, luciferase luminescence, HepG2 viability (AID 624349).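 Note: 100% = mean of DMSO negative control wells on the same plate.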 Conditions: P. berghei liver stage in HepG2, luciferase luminescence, concentration not given here; parasite load remaining: stronger effect = lower value; viability: measured here: HepG2 viability without parasites.
Assay [12] in a line: sensitizers of A549 cells to miR-34 induction, primary screen, imaging, A549 dox-inducible miR-34, nuclei and caspase counts (AID 1347080;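 active = compounds whose cell count with miR-34 switched on is under 0.7 times the count with it off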). To be noted: A549 miR-34 inducible, Hoechst nuclei count, 48 h.
The nature of assay [13]: viability rescue of complex I mutant cybrids, primary screen, cell-based, galactose medium, ATP luminescence (AID 1645843;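 active = z-score of at least 1.8 in each of two replicates, scored against plate mean and spread of sample wells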;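 note: positive z means more ATP and so rescue of galactose-driven cybrid death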). Conditions: complex I mutant cybrid cells, 72 h, stronger effect = higher value.
A short description of assay [14]: growth inhibition of DIPG glioma cells, dose response, cell-based, JHH-DIPG-1, MIPE4.0, CellTiter-Glo, qHTS (AID 1347062; cut-off not given, nearly all actives have AC50 up to about 27 µM). Conditions: JHH-DIPG-1 viability, CellTiter-Glo ATP luminescence.
Assay [15] in a line: survival rescue of mitochondrial mutant cells in low glucose, primary screen, MELAS cybrids, Rieske KO mouse fibroblasts, CellTiter-Glo (AID 1508586;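 active = mean z-score across replicates of 1.96 or higher in either the MELAS or the Rieske mutant cell line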;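 note: z relative to plate mean and SD of compound and empty wells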). For orientation: ATP-based viability assays read luminescence as a measure of living cells.
In assay [16] the target is NAD(+) hydrolase SARM1 (Homo sapiens) (UniProt Q6SZW1). In words: SARM1 TIR NADase inhibitors, cell lysate, NAD-Glo luminescence (AID 1508614;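 active = compound whose remaining NAD level is above about 45 nM, limit read from the data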;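 note: higher remaining NAD means stronger inhibition of SARM1 NADase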). To be noted: SAM-TIR HEK293T lysate NADase, at 1 µM, stronger effect = higher value.
Chain of NAD(+) hydrolase SARM1 (Homo sapiens) (Q6SZW1 whole entry, looked up): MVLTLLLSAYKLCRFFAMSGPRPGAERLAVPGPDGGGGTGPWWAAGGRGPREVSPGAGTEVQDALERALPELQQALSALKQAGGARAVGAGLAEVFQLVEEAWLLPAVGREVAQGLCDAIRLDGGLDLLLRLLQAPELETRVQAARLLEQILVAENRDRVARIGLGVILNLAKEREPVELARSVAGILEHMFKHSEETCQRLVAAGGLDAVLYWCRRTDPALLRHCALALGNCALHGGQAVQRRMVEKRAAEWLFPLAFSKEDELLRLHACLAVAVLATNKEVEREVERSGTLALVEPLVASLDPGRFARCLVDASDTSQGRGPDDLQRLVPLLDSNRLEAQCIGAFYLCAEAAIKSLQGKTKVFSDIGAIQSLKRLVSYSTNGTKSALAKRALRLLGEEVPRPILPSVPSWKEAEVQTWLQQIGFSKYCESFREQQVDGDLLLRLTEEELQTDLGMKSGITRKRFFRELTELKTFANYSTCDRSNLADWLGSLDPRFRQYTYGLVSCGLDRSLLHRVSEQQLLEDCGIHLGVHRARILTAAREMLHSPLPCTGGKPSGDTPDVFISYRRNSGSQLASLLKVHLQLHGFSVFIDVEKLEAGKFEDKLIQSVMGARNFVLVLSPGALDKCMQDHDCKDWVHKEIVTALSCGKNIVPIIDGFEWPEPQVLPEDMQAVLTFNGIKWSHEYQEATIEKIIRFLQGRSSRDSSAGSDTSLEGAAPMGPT
Setting [17] is: measured here: epithelial PC-3E GFP cell survival.
Where [18] appears, read: measured here: mesenchymal TEM4-18 mCherry cell survival.

Values joined by “and” are separate entries in the source; they are usually repeats but may differ in a detail not shown here. Identical values can stand only once. Records with an inconclusive call do not appear. For some of these results: Potency and affinity values are given separately. The source holds several records for some structures; these can differ, active in one and inactive in another. Active and inactive are the calls of the source. Cut-off read from the data, not from the text of the source, unless noted: active = parasite load remaining mostly below about 12% (no sharp cut-off); inactive = mostly above about 10%.

Chain of 6-phosphogluconate dehydrogenase, decarboxylating (Homo sapiens) (P52209 whole entry, looked up): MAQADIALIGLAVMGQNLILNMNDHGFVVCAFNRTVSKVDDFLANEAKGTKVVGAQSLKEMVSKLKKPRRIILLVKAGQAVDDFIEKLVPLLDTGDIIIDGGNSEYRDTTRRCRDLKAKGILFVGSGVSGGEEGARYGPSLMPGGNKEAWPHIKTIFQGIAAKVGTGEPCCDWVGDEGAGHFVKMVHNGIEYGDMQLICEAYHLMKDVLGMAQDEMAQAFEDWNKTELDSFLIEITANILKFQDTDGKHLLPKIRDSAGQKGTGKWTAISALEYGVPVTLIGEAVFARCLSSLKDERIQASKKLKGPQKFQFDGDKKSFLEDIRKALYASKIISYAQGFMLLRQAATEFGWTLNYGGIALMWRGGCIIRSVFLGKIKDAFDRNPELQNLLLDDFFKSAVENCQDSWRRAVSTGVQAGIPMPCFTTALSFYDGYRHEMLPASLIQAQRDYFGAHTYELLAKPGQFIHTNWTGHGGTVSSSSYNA

The inhibition is the change of the read-out against control, counted positive when it falls. Consider `COc1ccc2c(c1)OC/C(=C\c1ccc(OC)c(O)c1)C2=O`, for which the inhibition in assay [1] was -46% (inactive). Besides, the red/green cell ratio (normalised) in [2] was 0.99 (inactive). Besides, the normalised cell number in assay [2] (setting [17]) and in assay [2] (setting [18]) was 0.74 each time. Besides, in assay [3], the luciferase signal is 88 AU (inactive).
By viability is commonly meant a read-out of living cells in per cent, often relative to untreated cells. For `NC(Cn1ccc(=O)c(O)c1)C(=O)O` (stereo not drawn), the inhibition in assay [4] was -4.48%; in assay [1], 17.3% (inactive). This compound also displayed a score in assay [5] of 0.73. In assay [6], this compound gave a rescue above control of -6.31. Further, in [7], the cytochrome c release ratio turned out to be 0.84. The inhibition of aggregation in [8] amounted to 7.48%. Further, the glutamate uptake change in assay [9] was determined as 15.6%. Besides, the aggregation suppression score in assay [10] is 0.845. Further, in [11], the parasite load remaining was 81.8% (inactive) and 76.8% (inactive). Also, the viability in assay [11] was 72.6%. Moreover, the red/green cell ratio (normalised) in [2] was 1.1 (inactive). Moreover, the normalised cell number in [2] (setting [17]) amounted to 0.94; in [2] (setting [18]) it was 1.04.
Take `C[C@@]12C(=O)OC(=O)[C@]1(C)[C@H]1CC[C@@H]2O1`: the parasite load remaining in assay [11] is -0.2% (inactive). For the same compound, in [11], the viability was 9.1%. Besides, the inhibition in assay [1] was -26.6% (inactive). Moreover, the fold change in assay [12] (stronger effect = lower value, cell number ratio, induced over uninduced) was 0.592 (active) and 1.01 (inactive); in assay [12] (measured here: relative caspase fold change +Dox/-Dox), 2.6 and 1.41. Besides, the cell count in assay [12] (measured here: total cells with miR-34 induction, stronger effect = lower value) is 223 and 535; in assay [12] (measured here: total cells without miR-34 induction), 376 and 530. Besides, the luciferase signal in [3] was 52 AU (inactive). In assay [13], the z-score is -0.755 (inactive).
Turning to `O=C(/C=C/c1ccccc1)c1ccc(O[C@@H]2O[C@H](CO)[C@@H](O)[C@H](O)[C@H]2O)cc1O`, in assay [11], the parasite load remaining is 121% (inactive) and the viability was determined as 96.4%. Moreover, the inhibition in [1] is 4.22% (inactive). The red/green cell ratio (normalised) in [2] was 1 (inactive). The normalised cell number in assay [2] (setting [17]) was found to be 0.9. In [2] (setting [18]), this compound displayed a normalised cell number of 0.9. The luciferase signal in assay [3] was 76 AU (inactive).
Regarding `CC(=O)c1c(O)c(C)c(O)c2c1OC1=CC(=O)C(C(C)=O)C(=O)C12C` (stereo not drawn), the results for the inhibition in [4] and in assay [1] were 59.1% and -11.1% (inactive), respectively. The score in assay [5] came to 0.79. For the same compound, the rescue above control in assay [6] was found to be 1.6. Besides, the cytochrome c release ratio in [7] turned out to be 0.98. For the same compound, the inhibition of aggregation in assay [8] is -17%. For the same compound, in assay [9], the glutamate uptake change is -5.26%. The compound also came in with an aggregation suppression score in assay [10] of 0.354. Moreover, the red/green cell ratio (normalised) in assay [2] is 0.89 (inactive). Besides, the normalised cell number is 1.06 in assay [2] (setting [17]) and 0.94 in assay [2] (setting [18]). The luciferase signal in assay [3] is 80 AU (inactive).
As to `CCOC(=O)[C@H](CCc1ccccc1)N[C@H](C)C(=O)N1C2CCCCC2C[C@H]1C(=O)O` (stereo partly drawn), in assay [11], the parasite load remaining is 125% (inactive) and the viability came to 94.3%. Also, the inhibition in assay [1] is 7.88% (inactive). In assay [2], the red/green cell ratio (normalised) is 0.91 (inactive). This compound also yielded a normalised cell number in [2] (setting [17]) of 1.03. The normalised cell number in assay [2] (setting [18]) was determined as 0.93.
For `CC(CCc1ccc(O)cc1)NCCc1ccc(O)c(O)c1` (stereo not drawn), in [11], the parasite load remaining is 118% (inactive) and 72.9% (inactive) and 42.2% (inactive). Further, the viability in [11] was 109% and 73.6% and 115%. The inhibition in assay [1] was 1.78% (inactive). Also, the compound was classed as inactive in assay [14]. Further, the z-score in assay [15] (MELAS cybrid survival, CellTiter-Glo 48 h, stronger effect = higher value) is 0.557 (inactive) and -0.473 (inactive); in [15] (Rieske KO mouse fibroblast survival, CellTiter-Glo 72 h) it was -0.00496 and 0.199; in [13], -1.02 (inactive) and -0.96 (inactive) and -2.02 (inactive). Moreover, in assay [16], the remaining NAD is 10 nM (inactive). For the same compound, the luciferase signal in assay [3] is 56 AU (inactive).
As to `CC(C)=CCc1c2c(c3occ(-c4ccc(O)c(O)c4)c(=O)c3c1O)C=CC(C)(C)O2`, the figures for the inhibition in assay [4] and in [1] were -8.52% and 10.7% (inactive), respectively. This compound returned a score in assay [5] of -0.59. In addition, the rescue above control in assay [6] was -11.4. Moreover, the cytochrome c release ratio in assay [7] is 1.28. Further, in assay [8], the inhibition of aggregation was determined as 45.6%. For the same compound, the glutamate uptake change in assay [9] was determined as 0.58%. The aggregation suppression score in assay [10] is -1.07. Moreover, the red/green cell ratio (normalised) in [2] was 0.76 (inactive). In addition, the normalised cell number is 1.03 in assay [2] (setting [17]) and 0.78 in [2] (setting [18]). In addition, the luciferase signal in assay [3] is 108 AU (inactive).

The record behind these values is PubChem BioAssay.
